# Results: PubChem BioAssay (Tox21)
# Where “and” joins values, the source holds several entries; their conditions need not be identical. Equal values may be shown once. Results filed as inconclusive are left out. Entries that show only a call come without a potency. A structure can be active in one record and inactive in another. Calls of active or inactive are those of the source. Unless noted, the call rests on the fitted dose curve; in most records, active means well fitted curve in the direction sought with a large enough effect in the repeat runs; inconclusive means weak or mixed curves; inactive means no such curve, though single readings can be large; an effect the other way counts as inactive or inconclusive.
# Assays:
# [1] = qHTS assay for small molecule agonists of the p53 signaling pathway (AID 651631; calls by dose curve; further: nearly all actives have a fitted effect of over 15% in size; further: potency means the concentration at half of the fitted maximal effect)
# In short: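 p53RE-bla HCT-116 cells; compounds 16 h, 37 °C; LiveBLAzer B/G FRET substrate 2 h RT; fluorescence intensity read-out, qHTS format.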
# [2] = qHTS assay for small molecules that induce genotoxicity in human embryonic kidney cells expressing luciferase-tagged ATAD5 - cell viability (AID 651634; calls by dose curve; further: nearly all actives have a fitted effect of over 25% in size; further: potency means the concentration at half of the fitted maximal effect)
# In short: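 15.5 hr compound or vehicle exposure of HEK293T cells expressing luciferase-tagged ATAD5 at 37C; live-cell protease activity is read by fluorescence after 30 min of CellTiter-Fluor.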
# [3] = qHTS assay for small molecule disruptors of the mitochondrial membrane potential - cell viability (AID 720634; calls by dose curve; further: nearly all actives have a fitted effect of over 20% in size; further: potency means the concentration at half of the fitted maximal effect)
# In short: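 In this qHTS format, HepG2 cells plated overnight were pinned with compound, incubated 1 hr, and assayed for ATP luminescence with CellTiter-Glo after m-MPI dye addition.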
# [4] = qHTS assay to test for compound auto fluorescence at 590 nm (red) in HepG2 cells (AID 720674); further: potency means the concentration at half of the fitted maximal effect
# In short: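 Compound auto-fluorescence is scored relative to Rose Bengal sodium, measured at 540/590 nm in live HepG2 cultures after 1 hr compound contact (37 C, 5% CO2).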
# [5] = qHTS assay to test for compound auto fluorescence at 535 nm (green) in HepG2 cells (AID 720675); further: potency means the concentration at half of the fitted maximal effect
# [6] = qHTS assay to test for compound auto fluorescence at 460 nm (blue) in HEK293 cells (AID 720678); further: potency means the concentration at half of the fitted maximal effect
# In short: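 Cells were seeded and left to adhere for 4-5 hr at 37C. Compounds were then pin-transferred. After an overnight incubation at 37C under 5% CO2, intrinsic fluorescence at 405/460 nm was measured and referenced to triamterene.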
# [7] = qHTS assay to test for compound auto fluorescence at 590 nm (red) in HEK293 cells (AID 720679); further: potency means the concentration at half of the fitted maximal effect
# In short: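 Each well held 2,000 HEK293 cells in medium containing 10% dialyzed FBS. Following 4-5 hr attachment at 37C, 23 nL test compound or DMSO was added; plates sat overnight, and red fluorescence (540/590nm) was recorded.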
# [8] = qHTS assay for small molecules that induce genotoxicity in human embryonic kidney cells expressing luciferase-tagged ATAD5 (AID 651632); further: nearly all actives have a fitted effect of over 15% in size
# In short: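 Concentration-response screen for ATAD5 upregulation in HEK293T luciferase reporter cells; 16 hr treatment at 37C, then luminescence after 30 min with Amplite at room temperature.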
# [9] = qHTS assay for small molecule agonists of the p53 signaling pathway - cell viability (AID 651633; calls by dose curve; further: nearly all actives have a fitted effect of over 30% in size; further: potency means the concentration at half of the fitted maximal effect)
# In short: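 p53RE-bla cells, seeded at 4,000 per well and rested 5 h at 37 C/5% CO2, received compounds in DMSO for 16 h at 37 C. CellTiter-Glo was then added, and luminescence was read after 30 min at room temperature to gauge cytotoxicity.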
# [10] = qHTS assay for small molecule disruptors of the mitochondrial membrane potential (AID 720635); further: potency means the concentration at half of the fitted maximal effect
# In short: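 HepG2 cells (2,000/well) attached overnight at 37C, then took compound for 1 hr at 37C, 5% CO2. Mito-MPS dye was added for 30 min; fluorescence was read at 490/535 nm (monomers) and 540/590 nm (aggregates).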
# Tags describe the fitted curve by direction and shape or compound fluorescence and quenching.
Compound,Potency [1],Potency [2],Potency [3],Potency [4],Potency [5],Potency [6],Potency [7],Potency [8],Potency [9],Potency [10],"fluorescence, relative to Rose Bengal [4]","fluorescence, % of fluorescein control [5]","fluorescence, % of triamterene [6]","fluorescence, % of fluorescent control [7]"
O=C(NO)c1ccccc1,65.3 µM (active),inactive,inactive,inactive,inactive,inactive,inactive,,,,,,,
CC(=O)Oc1ccc(C2(c3ccc(OC(C)=O)cc3)C(=O)Nc3ccccc32)cc1,211 nM (active) and 237 nM (active),inactive,,inactive,inactive,inactive,inactive,inactive,150 nM (active) and 266 nM (active),,,,,
N[C@@H](CSSC[C@H](N)C(=O)O)C(=O)O,inactive,inactive,inactive,inactive,inactive,,inactive,,inactive,,,,,
CCCSS/C(CCO)=C(\C)N(C=O)Cc1cnc(C)nc1N,,inactive,inactive,inactive,inactive,inactive,inactive,inactive,inactive,inactive,,,,
CCCCCCCCCCCCOC(=O)c1cc(O)c(O)c(O)c1,68.3 µM (active) and 61.1 µM (active),60.9 µM (active) and 13.7 µM (active),60.9 µM (active) and 54.5 µM (active),inactive,inactive,inactive,inactive,,48.3 µM (active) and 48.6 µM (active),3.05 µM (active) and 4.33 µM (active),,,,
CO[C@H]1C=CO[C@@]2(C)Oc3c(C)c(O)c4c(O)c(cc(O)c4c3C2=O)NC(=O)/C(C)=C\C=C/[C@H](C)[C@H](O)[C@@H](C)[C@@H](O)[C@@H](C)[C@H](OC(C)=O)[C@@H]1C,inactive,inactive,inactive,inactive,inactive,,inactive,inactive,inactive,,,,,
CCCC(CC)CCCCCCCN (configuration not stated),inactive,,inactive,inactive,inactive,,inactive,inactive,inactive,,,,,
Clc1ccc(C(c2ccccc2Cl)C(Cl)Cl)cc1 (configuration not stated),68.6 µM (active),inactive,inactive,inactive,inactive,inactive,inactive,,23.7 µM (active),13.3 µM (active) and 27.3 µM (active),,,,
CNC(=O)c1cc(Oc2ccc(NC(=O)Nc3ccc(Cl)c(C(F)(F)F)c3)cc2)ccn1,5.96 µM (active),16.8 µM (active),,inactive,inactive,,inactive,,5.96 µM (active),0.88 µM (active),,,,
COc1cc(C=C2CCC/C(=C\c3ccc(O)c(OC)c3)C2=O)ccc1O,11.9 µM (active),23.7 µM (active),,inactive,inactive,inactive,inactive,inactive,16.8 µM (active),4.95 µM (active),,,,
O=C(O)Cc1ccc(OCCNC[C@H](O)c2ccccc2)cc1,,inactive,inactive,inactive,inactive,inactive,inactive,inactive,inactive,inactive,,,,
CCCCCCCOC(=O)c1ccc(O)cc1,,inactive,27.3 µM (active),inactive,inactive,inactive,inactive,inactive,inactive and 61.1 µM (active),8.64 µM (active) and 8.63 µM (active),,,,
C=C1C(C)(C)[C@@]2(Cl)C(Cl)[C@]1(Cl)C(Cl)(Cl)C2(Cl)Cl (some centres not stated),,inactive,inactive,inactive,inactive,inactive,inactive,inactive,67.3 µM (active),12 µM (active),,,,
CCCCCCOc1ccc(O)cc1,24.3 µM (active),inactive,,inactive,inactive,inactive,inactive,,inactive,12.2 µM (active),,,,
CC(O)C#CC(C)O (configuration not stated),inactive,inactive,inactive,inactive,inactive,inactive,inactive,,,,,,,
CCCCCCCCCCCC(=O)N(CC)CC,inactive,inactive,inactive,inactive,inactive,inactive,inactive,,inactive,inactive,,,,
C=CCCCCCCC=C,inactive,inactive,inactive,inactive,inactive,inactive,inactive,,inactive,inactive,,,,
O=S(=O)(O)CCCN1CCOCC1,inactive,inactive,inactive,inactive,inactive,,inactive,,inactive,inactive,,,,
CC(C)c1cccc(C(C)C)c1N1C(=O)c2ccc(O)cc2C1=O,1.54 µM (active),inactive,9.69 µM (active),inactive,inactive,39.8 µM [fluorescent] (active),inactive,inactive,,1.22 µM (active),,,,
O=C1OC(OC(=O)c2cccnc2Nc2cccc(C(F)(F)F)c2)c2ccccc21 (configuration not stated),inactive,inactive,inactive,inactive,inactive,inactive,inactive,,inactive,24.8 µM (active),,,,
COC(=O)CC(C)CCC=C(C)C (configuration not stated),,inactive,inactive,inactive,inactive,inactive,inactive,inactive,inactive,inactive,,,,
CCCCCCCCCCOCC(O)CN (configuration not stated),33.5 µM (active),,inactive,inactive,inactive,,inactive,inactive,29.8 µM (active),,,,,

Compound,Potency [1],Potency [2],Potency [3],Potency [4],Potency [5],Potency [6],Potency [7],Potency [8],Potency [9],Potency [10],"fluorescence, relative to Rose Bengal [4]","fluorescence, % of fluorescein control [5]","fluorescence, % of triamterene [6]","fluorescence, % of fluorescent control [7]"
CCN(CC)CCNc1ccc(CO)c2sc3ccccc3c(=O)c12,5.96 µM (active),23.7 µM (active),inactive,inactive,inactive,inactive,inactive,inactive,,,,,,
O=C(O)CCCCCCC(=O)O,inactive,inactive,inactive,inactive,inactive,inactive,inactive,,inactive,inactive,,,,
Nc1ccc2cc3ccc(N)cc3nc2c1,3.35 µM (active) and 3.06 µM (active),,inactive,inactive,12.6 µM (active),12.6 µM [fluorescent] (active),inactive,inactive,inactive,,,,,
CCN=c1cc2oc3cc(NCC)c(C)cc3c(-c3ccccc3C(=O)OCC)c-2cc1C,48.4 µM (active),9.65 µM (active) and 6.86 µM (active),inactive,3.55 µM (active) and 3.98 µM (active),39.8 µM (active) and 35.5 µM (active),,4.47 µM [fluorescent] (active) and 6.31 µM [fluorescent] (active),,60.9 µM (active) and 15.4 µM (active),,,,,
CCC(C)c1cc([N+](=O)[O-])cc([N+](=O)[O-])c1OC(=O)OC(C)C (configuration not stated),30.6 µM (active),61.1 µM (active),21.7 µM (active),inactive,inactive,inactive,inactive,inactive,,,,,,
CCOC(=O)N1CCC(=C2c3ccc(Cl)cc3CCc3cccnc32)CC1,23.7 µM (active) and 61.1 µM (active),43.3 µM (active),27.3 µM (active),inactive,inactive,inactive,inactive,,68.6 µM (active),29.8 µM (active) and 54.5 µM (active),,,,
C[n+]1c2cc(N)ccc2cc2ccc(N)cc21 (tested in a mixture with another compound),7.5 µM (active),,inactive,inactive,14.1 µM (active),12.6 µM [fluorescent] (active),inactive,,,,,,,
S=P(N1CC1)(N1CC1)N1CC1,14.4 µM (active),inactive,inactive,inactive,inactive,,inactive,,inactive,inactive,,,,
CC(C)N=C(N)/N=C(\N)Nc1ccc(Cl)cc1,inactive,inactive,inactive,,,,,,inactive,inactive,0.432% [at 18.6 µM] (inactive),-0.0393% [at 18.6 µM] (inactive),-0.225% [at 18.6 µM] (inactive),-0.126% [at 18.6 µM] (inactive)
CN(C)CCCN1c2ccccc2Sc2ccc(C(F)(F)F)cc21,11.9 µM (active),,,inactive,inactive,inactive,inactive,inactive,29.8 µM (active),,,,,
O=C1OC(=O)c2cccc3cccc1c23,inactive,inactive,inactive,inactive,inactive,,inactive,,inactive,,,,,
CCOC(=O)C1=C(C)NC(C)=C(C(=O)OCC)C1c1ccccc1/C=C/C(=O)OC(C)(C)C,29.8 µM (active),,,inactive,inactive,inactive,inactive,inactive,29.8 µM (active),,,,,
C=C(C)C(=O)OCCC[Si](Cl)(Cl)Cl,inactive,inactive,,inactive,inactive,inactive,inactive,inactive,inactive,61.7 µM (active),,,,
CC(C)(c1cc(Br)c(OCCO)c(Br)c1)c1cc(Br)c(OCCO)c(Br)c1,,37.7 µM (active),inactive,inactive,inactive,inactive,inactive,inactive,47.5 µM (active),5.97 µM (active),,,,
CC(C)(c1cc(Br)c(O)c(Br)c1)c1cc(Br)c(O)c(Br)c1,48.4 µM (active) and 41 µM (active),,inactive and 60.9 µM (active),inactive,inactive,inactive,inactive,inactive,60.9 µM (active) and 24.3 µM (active) and 23 µM (active),,,,,
Nc1cc(Cl)c([N+](=O)[O-])cc1O,,68 µM (active),inactive,inactive,inactive,,inactive,inactive,inactive,19.2 µM (active),,,,
O[C@@H](c1cc(C(F)(F)F)nc2c(C(F)(F)F)cccc12)[C@H]1CCCCN1,,23.7 µM (active),,inactive,inactive,,inactive,inactive,21.1 µM (active),,,,,
C/C=C/C=N/NC(=O)c1ccncc1,,inactive,inactive,inactive,inactive,inactive,inactive,inactive,inactive,,,,,
CN(C)c1ccc(N=NS(=O)(=O)O)cc1,,,,inactive,inactive,inactive,inactive,inactive,inactive,2.17 µM (active),,,,
CN(Cc1cc(Br)cc(Br)c1N)C1CCCCC1,,inactive,,inactive,inactive,,inactive,inactive,29.8 µM (active),26.6 µM (active),,,,
CCCCN(CCCC)CCC(O)c1cc2c(Cl)cc(Cl)cc2c2cc(C(F)(F)F)ccc12 (configuration not stated),,inactive,inactive,,,,,inactive,inactive,,0.511% [at 18.6 µM] (inactive),0.0229% [at 18.6 µM] (inactive),,0.217% [at 18.6 µM] (inactive)
Cc1ccc(N)cc1O,,inactive,inactive,inactive,inactive,,inactive,inactive,inactive,17.2 µM (active),,,,
